PubChem BioAssay (NCI)
This is part of a sample that, as a whole, favours compounds with a hit. Of some 83,000 tested, about 20% had one in any assay.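 Activity criterion: percent growth below 10, measured after cells in 96-well plates were exposed to a single compound concentration for 48 hours.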 A number with no mark means an inactive call. Active and inactive are the calls of the source.

What was measured:
Test in all cases: NCI-60 one-dose screen, 48 h (100 = growth as untreated, 0 = no growth, -100 = all killed)
Details in all cases: 10 µM unless noted
DU-145 prostate = test system: DU-145 prostate
K-562 leukemia = test system: K-562 leukemia
MALME-3M melanoma = test system: MALME-3M melanoma
MDA-MB-231 breast = test system: MDA-MB-231 breast
RXF 393 renal = test system: RXF 393 renal
SF-268 CNS = test system: SF-268 CNS
SF-295 CNS = test system: SF-295 CNS
SF-539 CNS = test system: SF-539 CNS
UACC-257 melanoma = test system: UACC-257 melanoma
M14 melanoma = test system: M14 melanoma
HCT-15 colon = test system: HCT-15 colon
HT29 colon = test system: HT29 colon
SNB-75 CNS = test system: SNB-75 CNS
SNB-19 CNS = test system: SNB-19 CNS
U251 CNS = test system: U251 CNS
PC-3 prostate = test system: PC-3 prostate
SK-MEL-5 melanoma = test system: SK-MEL-5 melanoma
UACC-62 melanoma = test system: UACC-62 melanoma
LOX IMVI melanoma = test system: LOX IMVI melanoma
SK-MEL-28 melanoma = test system: SK-MEL-28 melanoma

Structure (SMILES) | growth (DU-145 prostate) | growth (K-562 leukemia) | growth (MALME-3M melanoma) | growth (MDA-MB-231 breast) | growth (RXF 393 renal) | growth (SF-268 CNS) | growth (SF-295 CNS) | growth (SF-539 CNS) | growth (UACC-257 melanoma) | growth (M14 melanoma) | growth (HCT-15 colon) | growth (HT29 colon) | growth (SNB-75 CNS) | growth (SNB-19 CNS) | growth (U251 CNS) | growth (PC-3 prostate) | growth (SK-MEL-5 melanoma) | growth (UACC-62 melanoma) | growth (LOX IMVI melanoma) | growth (SK-MEL-28 melanoma)
C#CCOc1ccccc1/C=N/Nc1nc(-c2ccc(Cl)cc2)cs1 | 104% | 86.2% | 97.2% | 86.4% | 102% | 98.9% | 109% | 89.5% | 102% | 94% | 104% | 106% | 92.5% | 97.9% | 99.2% | 86.5% | 98.3% | 85.7% | 95.1% | 98.1%
COc1ccc(C2CC(c3cccc(OCCCCOc4cccc(C5=NN(C(C)=O)C(c6ccc(OC)cc6)C5)c4)c3)=NN2C(C)=O)cc1 (stereo not given) | 81.6% | 37% | 105% | 77.3% | 95.2% | 74.8% | 44.3% | 81.5% | 46.8% | 85.3% | 75% | 89.3% | 75.4% | 64.5% | 81.9% | 48.4% | 11.8% | 57.1% | 62.2% | 97.2%
CCCCCCOC(=O)c1cc(-c2ccc(F)cc2)nc2ccccc12 | 105% | 101% | 97.1% | 85.6% | 96.8% | 96.1% | 98% | 99.9% | 99.1% | 96.9% | 94.8% | 96.3% | 69.9% | 92.6% | 101% | 94.2% | 99.7% | 79% | 91.3% | 107%
O=C(/C=C/c1cccc(C(F)(F)F)c1)Nc1cccc(C(F)(F)F)c1 | 30.1% | 23.2% | 84.7% | 108% | 88.7% | 70.7% | 10.5% | 97.1% | 87.5% | 56.8% | 14.9% | 51.5% | 97.5% | 81.9% | 26.9% | 18.9% | 89.1% | 84.5% | 28.4% | 65.4%
COc1ccc(C(C)=C(c2ccc(OCCN3CCCCCC3)cc2)c2ccc(OCCN3CCCCCC3)cc2)cc1 | 6.1% (active) | -32.5% (active) | -86.9% (active) | -60.5% (active) | -82.4% (active) | 4.71% (active) | -86% (active) | -88.4% (active) | -65.5% (active) | -89.5% (active) | -82.1% (active) | -49.9% (active) | -12% (active) | -51.7% (active) | -77.9% (active) | -54.6% (active) | -92% (active) | -65.2% (active) | -84% (active) | -89.3% (active)
C#C[C@]1(O)CC[C@H]2[C@@H]3CC=C4c5sc(N6CCN(C)CC6)nc5CC[C@]4(C)[C@H]3CC[C@@]21C | 75.5% | 0.102% (active) | 56.9% | 62% | -22.1% (active) | 52.4% | -39.8% (active) | 7.74% (active) | 61.5% | -73.4% (active) | 8.12% (active) | 5.26% (active) | 75.2% | 63.3% | 21.8% | 22.4% | 38.5% | 51.2% | 25.6% | 31%
CN1CCN(c2ccc(Nc3nc(NCCNS(=O)(=O)c4ccc(Cl)cc4)c4sccc4n3)cc2)CC1 | 98.2% | 9.68% (active) | 105% | 95% | 41.2% | 70% | 97.9% | 85.5% | 87.5% | 102% | 47.7% | 44.3% | 72.9% | 104% | 60.1% | 81.8% | 93.6% | 98.5% | 92% | 94.5%
O=C1C(SCc2ccccc2)=C(Cl)CN1c1ccccc1 | 102% | 62% | 94.6% | 93.1% | 105% | 105% | 97.8% | 95% | 106% | 97.7% | 95.8% | 106% | 92.2% | 96.2% | 101% | 109% | 99.4% | 93.1% | 42.8% | 98.9%
